Our source for the growth values is PubChem BioAssay (NCI).

The panel holds about 83,000 compounds, 20% with a hit somewhere; the sample as a whole holds those more often.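 Single-concentration screen, 48 h exposure, 96-well plates. Endpoint: percent growth. Below 10 = active.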 The source made the active and inactive calls.

The first test concerns SR leukemia. Description: NCI-60 one-dose screen, 48 h (100 = growth as untreated, 0 = no growth, -100 = all killed). The settings on record: 10 µM unless noted.
Take `CN1CCN(/C(=N\c2sc(-c3ccccc3)nc2-c2ccccc2)c2ccccc2)CC1`: the growth was 21.1% (inactive). On to `N=C1N=C(SCc2nc3ccccc3[nH]2)NC(=O)/C1=C/c1ccc(Cl)cc1`, for which the growth is 98.7% (inactive). The same measure, in the same setting: the figure for `C/C(=N\N=C1/C(=O)Nc2ccc(Cl)cc21)c1ccc2c(c1)Nc1ccccc1S2` is 11.4% (inactive); for `Cc1cccc(NC(=O)CN2CCN(c3ncnc4c3cnn4-c3ccccc3)CC2)c1` it is 55.9% (inactive); for `CN(C)CCOc1ccc(C(=O)C2[C@H](c3ccc(Cl)cc3)[C@@H](c3ccccc3)NC23C(=O)Nc2ccccc23)cc1` (stereo partly drawn) it is -18% (active). Still for that read-out and setting: the figure for `COc1ccc2[nH]cc(-c3nnc(N)nc3-c3cn(C)c4ncc(Br)cc34)c2c1` is 49.6% (inactive).

The test system of another test is RPMI-8226 leukemia. The test is described as above. The settings on record: 10 µM unless noted.
Regarding `COc1c(F)ccc(C(=O)Nc2ccc3nc(NC(=O)C4CCCN(S(=O)(=O)C5CC5)C4)sc3c2)c1F` (stereo not drawn), the growth was 19% (inactive). In the case of `CCOC(=O)C1=C(N)N(c2ccccc2)C2=C(C(=O)CC(C)(C)C2)C1c1ccc(N2CCOCC2)cc1` (stereo not drawn), the growth was 96.2% (inactive). Take `OCC1(CCCc2ccccc2)CCCN(c2nccc3ccccc23)C1` (stereo not drawn): the growth is 5.11% (active). Same read-out and setting: the figure for `COc1ccc(/C=N/NC(=O)Cn2nc(Cc3ccc(OC)cc3)c3onc(C)c3c2=O)cc1` is 53.7% (inactive); for `O=[N+]([O-])c1ccc(/C=C/c2nc3ccccc3n3c(=S)[nH]nc23)cc1` it is 56.5% (inactive). As to `COC(=O)/C=C/c1cccc2c1C(=O)NC(C)(c1cc3ccccc3oc1=O)N2` (stereo not drawn), the growth is 82.6% (inactive).

For the compound `CCN(CC)c1ccc(/C=N/Nc2nc(-c3ccc(Br)cc3)cs2)c(O)c1`, the growth is 38.4% (inactive).
